The record followed here is publication PMC5700166.

What all share (assay): protein-binding microarray (PBM); PBM: ~300 nM protein, 6 mM HEPES pH 7.8, 80 mM KCl, 0.5 mM EDTA, 0.5 mM EGTA, 6% glycerol, 35 ng/ul poly-dIdC, 1% milk, 1 h, room temperature; Ap Aiptasia and Nv Nematostella (sea anemones) / Co Capsaspora / Aq Amphimedon (sponge) / Dm Drosophila / Hu human; RHD is the Rel homology domain; high values mean tight binding
Settings in all cases: dsDNA, one strand shown

One test has as its target T1, GST-Ap-NF-kB RHD (Exaiptasia pallida (Aiptasia), UniProt A0A913YAJ5 2-422).
T1 sequence: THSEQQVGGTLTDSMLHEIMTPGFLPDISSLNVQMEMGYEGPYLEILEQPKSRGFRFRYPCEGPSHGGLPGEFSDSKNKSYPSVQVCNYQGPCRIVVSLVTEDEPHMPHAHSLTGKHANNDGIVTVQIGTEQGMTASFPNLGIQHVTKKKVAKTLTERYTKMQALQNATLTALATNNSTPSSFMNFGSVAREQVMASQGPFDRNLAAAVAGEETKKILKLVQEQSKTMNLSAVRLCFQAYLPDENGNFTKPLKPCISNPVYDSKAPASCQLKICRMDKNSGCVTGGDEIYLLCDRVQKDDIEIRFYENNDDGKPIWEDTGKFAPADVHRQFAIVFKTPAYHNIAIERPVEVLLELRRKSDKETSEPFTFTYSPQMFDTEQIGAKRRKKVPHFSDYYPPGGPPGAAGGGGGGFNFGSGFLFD

In the next test the target is T2, GST-Co-NF-kB (Capsaspora owczarzaki, UniProt F1ARL5 200-546).
T2 sequence: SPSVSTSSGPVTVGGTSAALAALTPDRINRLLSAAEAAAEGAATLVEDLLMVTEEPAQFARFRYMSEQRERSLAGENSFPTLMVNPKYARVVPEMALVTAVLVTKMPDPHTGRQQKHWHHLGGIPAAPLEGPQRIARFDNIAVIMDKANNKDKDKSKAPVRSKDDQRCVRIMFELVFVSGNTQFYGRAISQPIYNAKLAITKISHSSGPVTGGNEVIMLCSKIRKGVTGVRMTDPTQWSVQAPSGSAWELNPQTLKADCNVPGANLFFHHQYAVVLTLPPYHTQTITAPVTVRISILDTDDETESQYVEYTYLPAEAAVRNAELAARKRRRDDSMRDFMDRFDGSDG

The target of another test is T3, GST-Dm-Relish (Drosophila melanogaster, UniProt Q94527 99-473).
T3 sequence: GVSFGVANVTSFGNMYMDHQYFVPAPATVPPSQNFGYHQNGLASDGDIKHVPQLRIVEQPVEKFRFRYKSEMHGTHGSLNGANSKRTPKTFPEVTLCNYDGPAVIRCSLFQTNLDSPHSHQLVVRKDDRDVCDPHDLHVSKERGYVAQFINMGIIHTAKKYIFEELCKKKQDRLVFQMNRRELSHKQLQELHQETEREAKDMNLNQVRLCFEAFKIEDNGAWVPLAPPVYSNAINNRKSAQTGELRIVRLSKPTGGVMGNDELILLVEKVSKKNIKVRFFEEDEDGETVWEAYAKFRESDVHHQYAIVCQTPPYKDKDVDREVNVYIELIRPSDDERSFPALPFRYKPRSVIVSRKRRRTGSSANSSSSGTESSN

Test [1] addresses T4, GST-Nv-NF-kB (Cys allele) (Nematostella vectensis, UniProt E5G601 2-411).
T4 sequence: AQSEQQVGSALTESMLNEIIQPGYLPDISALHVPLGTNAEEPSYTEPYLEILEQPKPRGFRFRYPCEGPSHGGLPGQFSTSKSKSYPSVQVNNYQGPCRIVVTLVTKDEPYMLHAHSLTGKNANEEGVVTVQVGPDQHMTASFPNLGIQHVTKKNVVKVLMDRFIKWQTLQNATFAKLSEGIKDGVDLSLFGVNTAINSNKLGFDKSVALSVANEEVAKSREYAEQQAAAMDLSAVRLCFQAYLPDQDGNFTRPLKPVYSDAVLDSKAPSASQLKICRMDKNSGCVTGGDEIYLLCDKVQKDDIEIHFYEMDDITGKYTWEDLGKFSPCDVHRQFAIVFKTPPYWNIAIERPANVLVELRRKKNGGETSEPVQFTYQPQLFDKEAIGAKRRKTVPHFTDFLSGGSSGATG

For test [2], the target named is T5, GST-Nv-NF-kB (Ser allele) (Nematostella vectensis, UniProt A7UNT2 2-411).
T5 sequence: T4 sequence with Q21R, C66S, S207N, E215Q, V217A, E225K, A268E, D399E

Residue numbers refer to the chain shown, from its start.

“CCGATTAACATCACCCCCCCCCCTGATGTTAATCGGGTCTTGATTCGCTTGACGCTGCTG”: the binding signal was 5.35 z-score with GST-Ap-NF-kB RHD, 7.37 z-score in the test with GST-Co-NF-kB and 4.97 z-score with GST-Dm-Relish.

On to “CCGATTAACATCACGGTGTGGGTTGATGTTAATCGGGTCTTGATTCGCTTGACGCTGCTG”, for which the binding signal with GST-Co-NF-kB was 1.37 z-score.

In the case of “CCGATTAACATCACCCCATCTCGTGATGTTAATCGGGTCTTGATTCGCTTGACGCTGCTG”, the figures for the binding signal with GST-Ap-NF-kB RHD, with GST-Co-NF-kB and with GST-Dm-Relish were 1.2 z-score, 2.11 z-score and 1.42 z-score, respectively.

In the case of “CCGATTAACATCAAGAACCTTCTTGATGTTAATCGGGTCTTGATTCGCTTGACGCTGCTG”, the binding signal in test [1] was 1.02 z-score.

For “CCGATTAACATCACCCGGCGCAGTGATGTTAATCGGGTCTTGATTCGCTTGACGCTGCTG”, the figures for the binding signal with GST-Ap-NF-kB RHD and in the test with GST-Co-NF-kB were 1.17 z-score and 2.3 z-score, respectively.

Take “CCGATTAACATCAACCCCCCCCCTGATGTTAATCGGGTCTTGATTCGCTTGACGCTGCTG”: the binding signal in the test with GST-Ap-NF-kB RHD amounted to 5.71 z-score; in test [2], 4.2 z-score; in the test with GST-Co-NF-kB, 5.49 z-score; with GST-Dm-Relish it was 5.26 z-score.

As for “CCGATTAACATCAATCAGCGGGGTGATGTTAATCGGGTCTTGATTCGCTTGACGCTGCTG”, the binding signal in the test with GST-Ap-NF-kB RHD is 1.21 z-score; with GST-Co-NF-kB, 2.43 z-score.

On to “CCGATTAACATCAATTAGGTGGGTGATGTTAATCGGGTCTTGATTCGCTTGACGCTGCTG”, for which the figures for the binding signal in the test with GST-Ap-NF-kB RHD and in the test with GST-Co-NF-kB were 1.19 z-score and 1.13 z-score, respectively.

Sequence “CCGATTAACATCAGGGCAAAAAATGATGTTAATCGGGTCTTGATTCGCTTGACGCTGCTG” came in with a binding signal with GST-Co-NF-kB of 1.84 z-score.

For “CCGATTAACATCACCCGCGCTCATGATGTTAATCGGGTCTTGATTCGCTTGACGCTGCTG”, the values for the binding signal with GST-Ap-NF-kB RHD and in the test with GST-Dm-Relish were 1.32 z-score and 1.06 z-score, respectively.

“CCGATTAACATCAGATAGGTACTTGATGTTAATCGGGTCTTGATTCGCTTGACGCTGCTG” had a binding signal in test [2] of 2.46 z-score.

Consider “CCGATTAACATCACCCAAAGTTTTGATGTTAATCGGGTCTTGATTCGCTTGACGCTGCTG”, for which the binding signal with GST-Co-NF-kB turned out to be 1.24 z-score.

On to “CCGATTAACATCACACCCGCAACTGATGTTAATCGGGTCTTGATTCGCTTGACGCTGCTG”, for which the binding signal in the test with GST-Co-NF-kB was 1.54 z-score.

In the test with GST-Co-NF-kB, “CCGATTAACATCAAGAGAGAAAGTGATGTTAATCGGGTCTTGATTCGCTTGACGCTGCTG” showed a binding signal of 1.16 z-score.

Take “CCGATTAACATCAAAATTCCATGTGATGTTAATCGGGTCTTGATTCGCTTGACGCTGCTG”: the binding signal with GST-Dm-Relish stood at 1.36 z-score.

For “CCGATTAACATCAAAAAAATTACTGATGTTAATCGGGTCTTGATTCGCTTGACGCTGCTG”, in the test with GST-Dm-Relish, the binding signal worked out at 3.61 z-score.

As to “CCGATTAACATCACGTGTTTTCCTGATGTTAATCGGGTCTTGATTCGCTTGACGCTGCTG”, in the test with GST-Dm-Relish, the binding signal turned out to be 1.04 z-score.

“CCGATTAACATCAGGAAATAACATGATGTTAATCGGGTCTTGATTCGCTTGACGCTGCTG”: in the test with GST-Dm-Relish, the binding signal worked out at 2.04 z-score.

As to “CCGATTAACATCAGCCATATTTGTGATGTTAATCGGGTCTTGATTCGCTTGACGCTGCTG”, in the test with GST-Co-NF-kB, the binding signal turned out to be 1.13 z-score.

With “CCGATTAACATCACCCACGAGGGTGATGTTAATCGGGTCTTGATTCGCTTGACGCTGCTG”, the binding signal with GST-Co-NF-kB worked out at 1.35 z-score; with GST-Dm-Relish, 1.29 z-score.

In the test with GST-Co-NF-kB, “CCGATTAACATCATACCTCCCGTTGATGTTAATCGGGTCTTGATTCGCTTGACGCTGCTG” showed a binding signal of 1.01 z-score.

In turn, “CCGATTAACATCAGGAAACTACATGATGTTAATCGGGTCTTGATTCGCTTGACGCTGCTG” displayed a binding signal with GST-Dm-Relish of 5.23 z-score.

In the test with GST-Dm-Relish, “CCGATTAACATCAGGAAAATTACTGATGTTAATCGGGTCTTGATTCGCTTGACGCTGCTG” gave a binding signal of 1.67 z-score.

In the test with GST-Co-NF-kB, “CCGATTAACATCAGGGTATAACGTGATGTTAATCGGGTCTTGATTCGCTTGACGCTGCTG” gave a binding signal of 1.1 z-score.

In the test with GST-Dm-Relish, “CCGATTAACATCACGGAATGTACTGATGTTAATCGGGTCTTGATTCGCTTGACGCTGCTG” gave a binding signal of 1.8 z-score.

As for “CCGATTAACATCAGGGTGTAGTTTGATGTTAATCGGGTCTTGATTCGCTTGACGCTGCTG”, the binding signal was found to be 1.14 z-score in the test with GST-Co-NF-kB and 1.07 z-score with GST-Dm-Relish.

With “CCGATTAACATCACCCATTTCCGTGATGTTAATCGGGTCTTGATTCGCTTGACGCTGCTG”, the binding signal was 1.41 z-score in the test with GST-Co-NF-kB and 1.34 z-score in the test with GST-Dm-Relish.

In turn, “CCGATTAACATCAACGTGATTTGTGATGTTAATCGGGTCTTGATTCGCTTGACGCTGCTG” registered a binding signal with GST-Co-NF-kB of 1.11 z-score.

“CCGATTAACATCAGGTCACCCCATGATGTTAATCGGGTCTTGATTCGCTTGACGCTGCTG” gave a binding signal with GST-Co-NF-kB of 2.51 z-score.

“CCGATTAACATCAGGAAAATCACTGATGTTAATCGGGTCTTGATTCGCTTGACGCTGCTG” yielded a binding signal with GST-Dm-Relish of 3.47 z-score.

As for “CCGATTAACATCACAAATTTTCCTGATGTTAATCGGGTCTTGATTCGCTTGACGCTGCTG”, the binding signal turned out to be 1.2 z-score with GST-Co-NF-kB and 2.01 z-score in the test with GST-Dm-Relish.

In the test with GST-Dm-Relish, “CCGATTAACATCAGTAAACTCCATGATGTTAATCGGGTCTTGATTCGCTTGACGCTGCTG” gave a binding signal of 1.1 z-score.

In the test with GST-Co-NF-kB, “CCGATTAACATCACCTTCTTTACTGATGTTAATCGGGTCTTGATTCGCTTGACGCTGCTG” gave a binding signal of 1.57 z-score.

In the test with GST-Dm-Relish, “CCGATTAACATCAAGTAATTTTCTGATGTTAATCGGGTCTTGATTCGCTTGACGCTGCTG” returned a binding signal of 1.86 z-score.

Consider “CCGATTAACATCATGTCGGGTGATGATGTTAATCGGGTCTTGATTCGCTTGACGCTGCTG”, for which the binding signal with GST-Co-NF-kB stood at 1.26 z-score.

Sequence “CCGATTAACATCAGGGAGCGGTTTGATGTTAATCGGGTCTTGATTCGCTTGACGCTGCTG” came in with a binding signal with GST-Co-NF-kB of 1.07 z-score.

Turning to “CCGATTAACATCAAGTACAACGGTGATGTTAATCGGGTCTTGATTCGCTTGACGCTGCTG”, the binding signal with GST-Dm-Relish amounted to 1.44 z-score.

On to “CCGATTAACATCAGGAAAAAAACTGATGTTAATCGGGTCTTGATTCGCTTGACGCTGCTG”, for which the binding signal was found to be 1.06 z-score in the test with GST-Co-NF-kB and 1.23 z-score in the test with GST-Dm-Relish.
